This passage reports composite z-score and z-score results from PubChem BioAssay.

Calls of active or inactive are those of the source.

Experiment [1] is described as follows: small molecules captured by biotinylated probe aFSTL3 – biochemical, small-molecule microarray, fluorescence 635/667, stem cell growth factor project, primary screen (AID 1064).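 Further: measures binding of the biotinylated anti-FSTL3 antibody to printed compounds.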 The note with it: higher = more signal.
Experiment [2] is described as follows: binders from COS7 lysate, DM2A8 probe, primary screen, torsin A project, cell lysate, small-molecule microarray, fluorescence 635/667 (AID 1065). As to conditions: higher = more signal, COS7 lysate expressing mutant human TOR1A.
The nature of experiment [3]: small molecules captured by biotinylated probe aFGF2 – biochemical, small-molecule microarray, fluorescence 635/667, stem cell growth factor project, primary screen (AID 1067).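 Further: measures binding of biotinylated aFGF2 protein to printed compounds on slides; z-score merges feature fluorescence and signal-to-noise across triplicate slides.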 As to conditions: higher = more signal.
Experiment [4] is described as follows: small molecules captured by biotinylated probe aFGF10 – biochemical, small-molecule microarray, fluorescence 635/667, stem cell growth factor project, primary screen (AID 1071).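 Further: score merges 667 nm spot intensity and signal to noise from triplicate slides.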 The note with it: higher = more signal.
In experiment [5] the target is Neurogenic locus notch homolog protein 2 (Homo sapiens) (UniProt Q04721). The experiment is described as follows: small molecules binding Notch2 protein – biochemical, small-molecule microarray, 635 nm fluorescence, stem cell growth factors, primary screen (AID 1073). The note with it: higher = more signal.
Experiment [6] addresses Pro-neuregulin-1, membrane-bound isoform (Homo sapiens) (UniProt Q02297). The experiment can be described thus: small molecules binding neuregulin-1 protein – biochemical, small-molecule microarray, fluorescence 635/667, psychiatric disease protein project, primary screen (AID 1075).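 Further: score combines 667 nm spot fluorescence with signal to noise.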 The note with it: NRG1 binding, 635 nm fluorescence, higher = more signal.
The test system of experiment [7] is Neuregulin-1 EGF-like domain. The experiment is described as follows: small molecules binding NRG1 EGF domain – biochemical, small-molecule microarray, 635 nm fluorescence, primary screen (AID 1081).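 Further: binding of the protein to compounds printed on small-molecule microarray slides.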 The note with it: higher = more signal.
Experiment [8] can be described thus: FRG1 expression reporter modulators in myotubes – cell-based, C2C12 myotubes, firefly/Renilla luciferase, luminescence, FRG1 inhibition for FSHD, primary screen (AID 1084). As to conditions: FRG1 promoter luciferase, higher = more signal, called active from +8 up or from −8 down.
Experiment [9] is described as follows: small molecules captured by biotinylated probe aFST – biochemical, small-molecule microarray, fluorescence 635/667, stem cell growth factor project, primary screen (AID 1086).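 Further: score merges 667 nm fluorescence with signal-to-noise of each printed compound spot.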 As to conditions: higher = more signal.
Experiment [10] is described as follows: binders of probe aHhip on microarray, primary screen, stem cell growth factor project, biochemical, small-molecule microarray, fluorescence 635/667 (AID 1087).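 Further: score merges spot fluorescence at 667nm with spot signal to noise ratio.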 As to conditions: higher = more signal.
The test system of experiment [11] is PRMT1 (protein arginine N-methyltransferase 1). The experiment is described as follows: small molecules binding arginine methyltransferase PRMT1 – biochemical, small-molecule microarray, 635 nm fluorescence, primary screen (AID 1088).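 Further: binding of Prmt1 protein to compounds spotted on small-molecule microarray slides.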 The note with it: higher = more signal.
A short description of experiment [12]: growth effects on S. cerevisiae YJM789 – YJM789 clinical isolate, OD600, 24 h, basal, primary screen (AID 1089).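 Further: growth of clinical yeast isolate S. cerevisiae YJM 789 seeded 1000 cells per well; test concentration not given here.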 As to conditions: higher = more signal, called active from +8 up or from −8 down.
Experiment [13] in a line: S. pombe growth modifiers, basal conditions – strain 972, OD600, 24 h, no modulator, primary screen (AID 1090).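 Further: basal condition with compound alone and no growth modifier present; test concentration not given here.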 As to conditions: S. pombe 972 growth, higher = more signal, called active from +8 up or from −8 down.
A short description of experiment [14]: budding yeast growth modifiers under rapamycin – strain BY4716, OD600, 96 h, primary screen (AID 1091). Further: test concentration not given here. As to conditions: S. cerevisiae BY4716 + rapamycin, higher = more signal, called active from +8 up or from −8 down.
Experiment [15] addresses Torsin-1A-interacting protein 2 (Homo sapiens) (UniProt Q8NFQ8). The experiment is described as follows: small molecules binding lysate-expressed LULL1 – cell lysate, human LULL1 lysate, 635/667 nm fluorescence, primary screen (AID 1092).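 Further: score merges per-feature 667 nm fluorescence with signal-to-noise.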 The note with it: small-molecule microarray, hLULL1 lysate binding, 635 nm fluorescence; higher = more signal.
Experiment [16] can be described thus: optical density change of DRC41 E. coli – strain DRC41, OD650, 24 h, E. coli filamentation project, primary screen (AID 1093).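 Further: MC1000 strain lacking acrAB efflux and sulA so SOS filamentation is blocked; test concentration not given here.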 The note with it: E. coli DRC41 growth, higher = more signal, called active from +8 up or from −8 down.
The nature of experiment [17]: probe aLefty2 binding to arrayed compounds – biochemical, biotinylated probe, 635/667 nm fluorescence, primary screen (AID 1094).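 Further: score merges spot fluorescence near 667 nm with spot signal-to-noise ratio.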 The note with it: small-molecule microarray, higher = more signal.
Experiment [18] deals with Noggin (protein binding on small-molecule microarray). The experiment is described as follows: small molecules binding Noggin protein – biochemical, 635/667 nm fluorescence, primary screen (AID 1095).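 Further: score merges 667 nm feature fluorescence with signal to noise over triplicate slides.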 As to conditions: 635 nm fluorescence, higher = more signal.
Experiment [19] concerns the target Neurogenic locus notch homolog protein 3 (Homo sapiens) (UniProt Q9UM47). The experiment can be described thus: small molecules binding NOTCH3 protein – biochemical, 635/667 nm fluorescence, primary screen (AID 1096). The note with it: small-molecule microarray, 635 nm fluorescence, higher = more signal.
Experiment [20] in a line: probe aEGFR binding to arrayed compounds – biochemical, biotinylated probe, 635/667 nm fluorescence, primary screen (AID 1097).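 Further: probe is a biotinylated anti-EGFR antibody binding compounds printed on slides; score combines fluorescence near 667 nm and signal to noise of each spot.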 The note with it: small-molecule microarray, higher = more signal.

Neurogenic locus notch homolog protein 3 (Homo sapiens), sequence (Q9UM47 whole entry, looked up): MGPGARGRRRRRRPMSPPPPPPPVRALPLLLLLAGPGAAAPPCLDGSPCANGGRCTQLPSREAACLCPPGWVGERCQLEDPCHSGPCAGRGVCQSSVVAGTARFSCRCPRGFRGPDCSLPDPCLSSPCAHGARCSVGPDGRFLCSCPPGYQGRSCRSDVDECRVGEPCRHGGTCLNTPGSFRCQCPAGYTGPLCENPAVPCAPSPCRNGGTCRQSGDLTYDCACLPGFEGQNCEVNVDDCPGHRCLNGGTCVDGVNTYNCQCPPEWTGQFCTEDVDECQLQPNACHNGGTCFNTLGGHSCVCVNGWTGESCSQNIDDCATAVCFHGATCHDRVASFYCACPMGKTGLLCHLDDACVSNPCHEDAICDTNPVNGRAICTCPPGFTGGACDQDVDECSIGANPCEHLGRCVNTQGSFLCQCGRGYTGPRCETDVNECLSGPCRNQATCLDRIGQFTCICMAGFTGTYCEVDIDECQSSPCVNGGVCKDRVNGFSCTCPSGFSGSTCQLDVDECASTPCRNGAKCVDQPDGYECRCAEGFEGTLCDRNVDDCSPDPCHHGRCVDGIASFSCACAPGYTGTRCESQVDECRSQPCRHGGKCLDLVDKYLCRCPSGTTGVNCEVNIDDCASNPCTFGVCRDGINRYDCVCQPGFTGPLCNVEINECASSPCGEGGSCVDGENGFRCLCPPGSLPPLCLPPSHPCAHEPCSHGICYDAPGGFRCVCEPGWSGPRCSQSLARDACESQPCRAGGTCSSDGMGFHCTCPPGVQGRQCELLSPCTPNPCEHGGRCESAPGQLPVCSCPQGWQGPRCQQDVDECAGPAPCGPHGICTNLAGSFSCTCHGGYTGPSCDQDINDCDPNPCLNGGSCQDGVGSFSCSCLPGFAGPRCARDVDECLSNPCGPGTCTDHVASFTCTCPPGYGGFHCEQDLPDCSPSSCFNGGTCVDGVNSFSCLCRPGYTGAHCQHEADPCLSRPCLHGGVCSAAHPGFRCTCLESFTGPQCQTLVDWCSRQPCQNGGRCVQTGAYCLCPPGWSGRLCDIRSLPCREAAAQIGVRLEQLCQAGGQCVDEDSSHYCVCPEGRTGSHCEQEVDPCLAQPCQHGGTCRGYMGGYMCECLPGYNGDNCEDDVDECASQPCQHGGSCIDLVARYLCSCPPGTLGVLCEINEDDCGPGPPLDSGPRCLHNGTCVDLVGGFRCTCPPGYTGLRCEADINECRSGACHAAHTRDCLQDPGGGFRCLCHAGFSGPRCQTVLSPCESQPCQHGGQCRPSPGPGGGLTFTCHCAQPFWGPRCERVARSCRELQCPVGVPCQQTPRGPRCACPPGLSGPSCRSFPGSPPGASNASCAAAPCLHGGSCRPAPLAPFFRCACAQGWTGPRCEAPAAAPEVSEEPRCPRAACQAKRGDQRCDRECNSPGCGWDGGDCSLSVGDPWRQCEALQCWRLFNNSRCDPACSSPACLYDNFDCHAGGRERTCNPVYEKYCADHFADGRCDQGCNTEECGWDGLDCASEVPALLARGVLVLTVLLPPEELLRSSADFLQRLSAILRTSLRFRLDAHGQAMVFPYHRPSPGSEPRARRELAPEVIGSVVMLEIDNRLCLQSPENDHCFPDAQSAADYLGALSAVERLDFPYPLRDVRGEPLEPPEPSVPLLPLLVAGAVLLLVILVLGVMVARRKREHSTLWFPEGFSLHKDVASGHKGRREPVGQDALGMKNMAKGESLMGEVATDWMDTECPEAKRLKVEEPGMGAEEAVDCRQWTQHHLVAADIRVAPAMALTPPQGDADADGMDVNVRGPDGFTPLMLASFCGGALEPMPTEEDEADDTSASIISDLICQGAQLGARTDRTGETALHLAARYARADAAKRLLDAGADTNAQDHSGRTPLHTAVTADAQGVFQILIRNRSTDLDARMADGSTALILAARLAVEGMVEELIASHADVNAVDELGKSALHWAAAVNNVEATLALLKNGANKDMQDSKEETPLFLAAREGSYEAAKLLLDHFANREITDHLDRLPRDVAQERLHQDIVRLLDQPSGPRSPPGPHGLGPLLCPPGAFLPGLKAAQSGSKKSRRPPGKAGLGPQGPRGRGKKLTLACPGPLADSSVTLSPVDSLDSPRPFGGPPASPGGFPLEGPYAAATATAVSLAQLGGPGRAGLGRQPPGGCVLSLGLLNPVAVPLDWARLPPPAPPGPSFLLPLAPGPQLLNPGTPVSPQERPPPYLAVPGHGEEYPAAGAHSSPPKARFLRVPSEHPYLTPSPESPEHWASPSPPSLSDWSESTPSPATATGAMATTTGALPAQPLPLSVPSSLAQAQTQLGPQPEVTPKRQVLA
Torsin-1A-interacting protein 2 (Homo sapiens), sequence (Q8NFQ8 whole entry, looked up): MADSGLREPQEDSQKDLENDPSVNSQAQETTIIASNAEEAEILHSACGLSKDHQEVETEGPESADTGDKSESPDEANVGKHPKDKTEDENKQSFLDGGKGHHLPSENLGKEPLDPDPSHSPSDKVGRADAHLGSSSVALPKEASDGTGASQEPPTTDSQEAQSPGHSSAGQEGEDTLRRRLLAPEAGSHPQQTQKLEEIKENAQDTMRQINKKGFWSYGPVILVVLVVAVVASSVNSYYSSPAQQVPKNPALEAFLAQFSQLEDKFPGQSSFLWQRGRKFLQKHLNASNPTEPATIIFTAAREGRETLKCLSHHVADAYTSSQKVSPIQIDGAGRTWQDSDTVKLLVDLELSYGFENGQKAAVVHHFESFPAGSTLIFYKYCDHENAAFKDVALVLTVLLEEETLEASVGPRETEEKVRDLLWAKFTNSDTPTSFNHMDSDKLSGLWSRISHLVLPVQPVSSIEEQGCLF
Pro-neuregulin-1, membrane-bound isoform (Homo sapiens), sequence (Q02297 whole entry, looked up, the tested form may be a part, canonical isoform): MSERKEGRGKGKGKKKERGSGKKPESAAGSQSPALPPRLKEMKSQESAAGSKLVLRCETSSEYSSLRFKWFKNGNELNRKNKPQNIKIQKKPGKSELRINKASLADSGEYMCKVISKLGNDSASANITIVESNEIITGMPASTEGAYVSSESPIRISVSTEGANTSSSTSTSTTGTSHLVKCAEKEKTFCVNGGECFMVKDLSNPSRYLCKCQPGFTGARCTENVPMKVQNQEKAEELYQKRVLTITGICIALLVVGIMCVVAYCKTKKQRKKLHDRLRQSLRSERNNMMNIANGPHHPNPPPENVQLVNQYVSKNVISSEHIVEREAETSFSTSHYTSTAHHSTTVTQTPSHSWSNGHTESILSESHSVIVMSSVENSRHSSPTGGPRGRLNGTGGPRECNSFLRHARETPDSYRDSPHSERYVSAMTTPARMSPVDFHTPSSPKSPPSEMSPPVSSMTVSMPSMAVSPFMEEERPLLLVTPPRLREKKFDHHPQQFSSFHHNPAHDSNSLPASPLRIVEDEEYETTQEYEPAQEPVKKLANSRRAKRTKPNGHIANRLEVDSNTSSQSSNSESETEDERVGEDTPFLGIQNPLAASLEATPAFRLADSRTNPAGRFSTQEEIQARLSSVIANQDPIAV

Turning to `O=C(CCN1CCOCC1)c1cccc(O)c1`, the composite z-score in [1] is -0.302; in [2], 1.79; in [3], -0.0521; in [4], 0.628; in experiment [5], 1.31; in [6], 1.23. Moreover, the composite z-score in [7] was 1.17; in experiment [9], 0.852; in [10] it was -0.0953; in [11] it was 1.3; in experiment [15] it was 0.571; in [17] it was 0.197. Further, the composite z-score came to 0.645 in experiment [18], 1.07 in [19] and 0.234 in experiment [20]. For the same compound, the z-score was -1.28 (inactive) in [8]; -1.35 (inactive) in [12]; -5.52 (inactive) in [13]; -1.01 (inactive) in experiment [14]; -2.03 (inactive) in experiment [16].
For the compound `COCCOC(=O)N1C(=O)[C@@]2(c3cc(C#CCNC(N)=O)ccc31)[C@H](c1ccc(OCCO)cc1)N1[C@H](c3ccccc3)[C@H](c3ccccc3)OC(=O)[C@H]1[C@@H]2C(=O)N1CCc2cc(OC)c(OC)cc2C1`, the composite z-score in experiment [1] was 0.187; in experiment [2], -0.0389; in [3], -0.051; in experiment [4], 0.164; in [5], 0.638; in experiment [6] it was 0.156. The composite z-score is 0.371 in experiment [7]; 0.883 in experiment [9]; 0.327 in [10]; 0.993 in experiment [11]; 0.816 in [15]; -0.0555 in experiment [17]. For the same compound, the results for the composite z-score in experiment [18], in experiment [19] and in experiment [20] were 1.04, 0.983 and -0.0007, respectively. The z-score in [8] is 1.08 (inactive); in experiment [12], 1.46 (inactive); in experiment [13], 1.41 (inactive); in [14] it was 4.56 (inactive); in experiment [16], 0.196 (inactive).
Turning to `O=C1OCCC=C[C@H]2OC34C=CCN(Cc5ccccc5)C(=O)[C@H]3N(CCCO)C(=O)[C@@H]4C12` (stereo not given in full), the composite z-score in [1] was -0.274; in experiment [2], 0.0519; in experiment [3] it was -0.116; in experiment [4] it was -0.479; in experiment [5] it was -0.747; in [6] it was -0.555. Also, the composite z-score was 0.187 in [7]; -0.327 in [9]; -0.0003 in experiment [10]; -0.595 in [11]; 0.549 in [15]; -0.0807 in experiment [17]. Further, the values for the composite z-score in experiment [18], in experiment [19] and in experiment [20] were -0.335, -0.278 and -0.175, respectively. Also, the z-score was -0.138 (inactive) in experiment [8]; 0.252 (inactive) in experiment [12]; -0.206 (inactive) in [13]; -1.54 (inactive) in [14]; 2.79 (inactive) in experiment [16].
As for `COCCOC(=O)N1C(=O)[C@@]2(c3cc(C#CCC(C(=O)OC)C(=O)OC)ccc31)[C@H](C(=O)N1CCCCCCC1)[C@H]1C(=O)O[C@H](c3ccccc3)[C@H](c3ccccc3)N1[C@@H]2c1ccc(OCCO)cc1`, the composite z-score in experiment [1] stood at 3.71; in [2], 1.81; in experiment [3], 0.755; in experiment [4], 0.833; in experiment [5], 1.32; in experiment [6] it was 2.11. The composite z-score in [7] worked out at 1.36; in experiment [9], 3.4; in [10], 2.72; in experiment [11] it was 1.54; in [15] it was 4.11; in [17], 1.66. The values for the composite z-score in experiment [18], in experiment [19] and in experiment [20] were 2.02, 1.05 and 1.26, respectively. Further, the z-score in experiment [8] was 0.109 (inactive); in experiment [12] it was 1.47 (inactive); in experiment [13], 0.168 (inactive); in experiment [14], 2.66 (inactive); in [16], 0.275 (inactive).
With `O=C1C2C=CC(C(O)c3cccs3)N(Nc3ccccc3F)C2C(=O)N1c1ccccc1` (stereo not given), the composite z-score in experiment [1] is -0.111; in [2], 0.28; in experiment [3] it was -0.0951; in [4] it was 0.711; in experiment [5] it was 0.92; in experiment [6] it was 1.07. In addition, the composite z-score in experiment [7] is 1.17; in experiment [9], 0.267; in [10], -0.196; in experiment [11] it was -0.441; in experiment [15], 3.17; in [17], 0.0166. Also, the composite z-score in experiment [18] is -0.226; in experiment [19] it was 0.476; in [20] it was -0.11. The z-score in experiment [8] is 0.69 (inactive); in experiment [12] it was -0.471 (inactive); in [13] it was 0.915 (inactive); in experiment [14] it was -0.867 (inactive); in experiment [16], 0.153 (inactive).
Regarding `C=CCC(OC(C)=O)[C@@H]1[C@@H](N(Cc2cc3ccccc3o2)C(=O)c2ccc(C)cc2)c2cc(OCCCO)ccc2N1C(=O)c1ccc2ccccc2c1` (stereo not given in full), the composite z-score is -0.0336 in [1]; 0.117 in experiment [2]; -0.0785 in [3]; 0.339 in experiment [4]; 0.112 in experiment [5]; -0.189 in [6]. The composite z-score in [7] is 0.38; in [9] it was -0.0921; in experiment [10] it was -0.201; in [11], -0.21; in experiment [15], 0.346; in [17] it was -0.0258. In addition, the composite z-score is 0.341 in experiment [18], -0.0158 in [19] and -0.0536 in experiment [20]. Moreover, the z-score in experiment [8] is -2.76 (inactive); in [12], -0.44 (inactive); in experiment [13], 0.116 (inactive); in [14], 0.0217 (inactive); in experiment [16], 1.65 (inactive).
